The panel holds about 83,000 compounds, 20% with a hit somewhere; the sample as a whole holds those more often.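 In brief: 96-well plates, 48 h treatment, single concentration, percent growth endpoint.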 Activity calls are given as the source filed them. The calls were made as follows: active = growth percent below 10; inactive = the rest.

Here are results for 6 compounds from PubChem BioAssay (NCI).

The experiment relates to 786-0 renal. Put plainly: NCI-60 one-dose screen, 48 h (100 = growth as untreated, 0 = no growth, -100 = all killed). The following applies: 10 µM unless noted.
With `Cc1cccc(Nc2nc3ccccc3nc2/C=C/c2ccc(F)cc2)c1`, the growth was 97.3% (inactive). As to `Brc1ccc(N/N=C/c2c[nH]c3ccc(Br)cc23)nc1`, the growth was -23.8% (active). The result for `C=C1CC[C@@H]2[C@]3(C)COC(c4cn[nH]c4-c4ccc(C)cc4)O[C@@H]3CC[C@@]2(C)[C@@H]1C/C=C1/C(=O)OCC1O` (stereo partly specified) reads -64% (active); that for `O=C(Cn1c(/C=C/c2ccccc2)nc2ccccc2c1=O)Nc1ccc(Cl)cc1`, -48.9% (active). On to `CC1(C)CC[C@]2(C(=O)O)CC[C@]3(C)C(=CCC4[C@@]5(C)C[C@@H](O)[C@@H]6OC(c7ccccc7Br)OC[C@@]6(C)C5CC[C@]43C)C2C1` (stereo partly specified), for which the growth was 24.9% (inactive). Next, `C=C1CCC2C3(C)COC(c4ccco4)OC3CCC2(C)C1CC(Sc1ccccc1)C1=CCOC1=O` (stereo unspecified): 62.7% (inactive).
